IL1B secr inh = qHTS for Inhibitors of Inflammasome Signaling: IL-1-beta AlphaLISA Primary Screen | actives 4.7% (n = 360,000) | AID 743279, 2014 | THP-1 LPS/ATP IL-1B secretion, AlphaLISA, 16 h; hits give low values | activity change, % at 57.5 µM; in the data active = activity change below about -50%; inconclusive = mostly about -30% to -49%; note: % is set by controls: 0 for no effect and ±100 for the full control effect
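THP-1 cells pretreated 1 hr with compounds (up to 57.5 uM final), then stimulated with LPS (250 ng/mL final) plus ATP (1.25 mM final); secreted IL-1B measured by AlphaLISA after 16 hr, decreased signal indicating inhibition.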
ClpP mod = qHTS Assay for Activators of ClpP. ATP-dependent Clp protease proteolytic subunit (Bacillus subtilis (strain 168)), P80244. purified B. subtilis ClpP, FRET peptide cleavage, 20 min. Potency, µM (top dose mostly 57.5 µM), for inactives: at the top dose activity change, negative = active. actives 1.9% (n = 340,000); active = well fitted falling curve with a large enough effect; inconclusive = small, poorly fitted or top-dose-only effect; inactive = no such curve, though single readings can be large or run the other way; note: potency is the fitted concentration of half-maximal effect; the source files actives as falling curves though it sought activators and does not explain the sign; nearly all actives have a fitted effect of over 65% in size
Target sequence (P80244 whole entry, looked up): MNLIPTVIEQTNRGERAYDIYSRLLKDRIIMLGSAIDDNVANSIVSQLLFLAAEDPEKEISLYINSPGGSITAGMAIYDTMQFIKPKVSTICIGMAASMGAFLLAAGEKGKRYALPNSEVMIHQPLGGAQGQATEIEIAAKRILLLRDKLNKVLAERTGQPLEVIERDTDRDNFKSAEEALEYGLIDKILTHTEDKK
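Purified B. subtilis ClpP, 10 microg/mL final in Tris/HCl pH8 with KCl, BSA, glycerol and Tween-20, cleaved an Abz/nitrotyrosine-quenched decapeptide. Fluorescence (ex 320, em 430) was read at 0 and 20 min at room temperature. Delta was normalized to 5.8 microM ADEP and DMSO/no-enzyme controls.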
DRD3 agonist = qHTS of D3 Dopamine Receptor Agonist: qHTS | D(3) dopamine receptor (Homo sapiens), P35462 | D3R DiscoveRx beta-arrestin cells, luminescence, 90 min | max activation, % | actives 0.58% (n = 410,000); in the data active = max activation above about 30%; note: 0% is about no effect
Target sequence (P35462 whole entry, looked up): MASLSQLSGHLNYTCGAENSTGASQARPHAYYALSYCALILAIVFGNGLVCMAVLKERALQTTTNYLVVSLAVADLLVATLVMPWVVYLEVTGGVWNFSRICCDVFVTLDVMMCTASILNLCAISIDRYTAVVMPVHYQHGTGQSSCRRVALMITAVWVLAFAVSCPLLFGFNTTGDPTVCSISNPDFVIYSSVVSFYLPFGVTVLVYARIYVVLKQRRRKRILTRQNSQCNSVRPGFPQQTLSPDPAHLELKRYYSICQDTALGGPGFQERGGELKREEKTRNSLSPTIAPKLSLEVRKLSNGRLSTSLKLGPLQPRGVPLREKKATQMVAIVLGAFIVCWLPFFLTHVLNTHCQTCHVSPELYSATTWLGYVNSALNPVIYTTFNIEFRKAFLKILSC
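Agonist-mode cell screen: cells plated at 1500/well and incubated overnight at 37 °C, then exposed to library compounds for 90 min at 37 °C. Detection reagent was added for 30–60 min at room temperature, and luminescence was read.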
DT40 TDP1 CPT = qHTS for Inhibitors of human tyrosyl-DNA phosphodiesterase 1 (TDP1): qHTS in cells in presence of CPT; Potency, µM (doses to about 46.2 µM), without a hit: at the highest dose activity change, negative = growth inhibition, actives largely listed as inhibitors; actives 12% (n = 420,000); chicken DT40 Tdp1-/-;hTDP1 cells + 20 nM CPT, ATP luminescence, 48 h; note: potency is the fitted concentration of half-maximal effect; % is set by controls: 0 for no effect and ±100 for the full control effect; nearly all actives have a fitted effect of over 55% in size
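Chicken DT40 Tdp1-/- cells complemented with human TDP1, 400 cells/well, exposed to compounds plus 20 nM camptothecin for at least 48 h at 37 C; viability read as ATP content by CellTiter-Glo luminescence.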
D3 antag = qHTS of D3 Dopamine Receptor Antagonist: qHTS; D(3) dopamine receptor (Homo sapiens), P35462; D3R cells, DiscoveRx beta-arrestin luminescence, antagonist mode; hits give low values; max response, negative = inhibition, %; actives 2.5% (n = 360,000); in the data active = max response below about -50%; inconclusive = no clear call, values can overlap the other calls; note: % is set by controls: 0 for no effect and ±100 for the full control effect
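Cells plated overnight at 1500 cells/well, then exposed to library compounds with dopamine controls for 90 minutes at 37 degrees C. DiscoveRx reagent added for 30–60 minutes at room temperature; luminescence read, quantitative HTS format.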
TDP1 cell noCPT = qHTS for Inhibitors of human tyrosyl-DNA phosphodiesterase 1 (TDP1): qHTS in cells in absence of CPT; DT40 Tdp1-/- hTDP1 cells, no CPT, ATP luminescence, 48 h; Potency, µM (titrated, usually from 46.2 µM), for the others: at the highest dose activity change, negative = growth inhibition, hits mostly inhibitors; actives 15% (n = 420,000); note: potency is the fitted concentration of half-maximal effect; % is set by controls: 0 for no effect and ±100 for the full control effect; nearly all actives have a fitted effect of over 55% in size
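Compound effects on proliferation are scored in DT40 Tdp1-/-;hTDP1 cells in the absence of CPT. ATP levels (CellTiter-Glo luminescence) are recorded after a ≥48 hr, 37 °C incubation.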
Starred values were filed as active, the others as inactive; ? = inconclusive; . = not tested or not shown; [ ] = dose if it differs, or a comment. Hits are enriched below; roughly 21% of the tested compounds scored in any of these assays. Unless noted, calls come from the whole dose curve; as a rule, active = well fitted inhibition curve with a large enough effect; inconclusive = small, poorly fitted or top-dose-only effect; inactive = flat fitted curve, though single readings scatter.

SMILES	IL1B secr inh	ClpP mod	DRD3 agonist	DT40 TDP1 CPT	D3 antag	TDP1 cell noCPT
Cc1ccc(SCC(=O)Nc2ccc(N3CCN(C)CC3)c(F)c2)c(C)c1	-20.0	-0.8%	-2.8	20.6µM*	-98.1*	16.4µM*
COc1ccc(OC)c2sc(NC(=O)CCS(=O)(=O)c3ccccc3)nc12	-21.3	15.7%	1.5	5.17µM*	-16.0	4.61µM*
Cc1cccc(C(=O)O[C@@H]2[C@H](Cc3ccccc3)NS(=O)(=O)[C@H]3C[C@@H]4C=C[C@]23O4)c1	-16.5	0.8%	51.6*	?	-5.9	23.1µM*
Cc1nn(-c2ccccc2)c(Cl)c1C(=O)NNC(=O)c1ccccc1O	110.7	-10.4%	-13.3	?	3.9	13µM*
Cc1ccc(C)c(NC(=O)CN(C)C(=O)Cn2c(=O)oc3ccccc32)c1	14.3	-2.4%	-1.2	3.2%	-21.7	1.5%
O=C(COc1ccc(Cl)cc1Cl)Nc1cccc(-c2ccc(N3CCOCC3)nn2)c1	-15.1	-1.4%	-13.4	18.4µM*	-17.0	?
O=C(C[N+]12CCCc3cccc(c31)CCC2)c1ccc(Cl)c2ccccc12	.	-2.3%	.	-9.5%	.	-2.4%
CC(C)c1ccc(S(=O)(=O)N2CCN(C(=O)n3ccnc3)CC2)cc1	?	-2.6%	0.3	?	-2.1	-0.8%
O=C1c2cccc3cccc(c23)C(=O)N1CCCN(C(=O)c1cccs1)c1cccc(F)c1	29.8	-11.5%	1.6	?	11.1	16.4µM*
COc1ccccc1Nc1cc(C)nc2nc(-c3ccccc3)nn12	.	-2.3%	5.3	16.4µM*	.	?
CC(=O)C[C@H]1c2ccccc2S(=O)(=O)N1C1CCCC1	-6.2	-2.1%	-26.6	?	-167.8*	?
CCOC(=O)c1c(NC(=O)CNCCOC)sc2c1CCCC2	-1.5	-7.7%	4.5	?	17.6	11.6µM*
COc1cc(OC)cc(C(=O)NCC(=O)NC(C)c2ccccc2)c1 (configuration not stated)	-27.1	-11.0%	-6.7	-10.2%	-18.0	-0.3%
Cc1nn(C(C)C(=O)Nc2ccccc2C(F)(F)F)c(=O)c2c1sc1ccccc12 (configuration not stated)	.	-1.3%	-11.6	-6.0%	.	-10.2%
O=C(N/N=C/c1ccncc1)c1cccc(S(=O)(=O)Nc2ccc(Cl)cc2)c1	0.0	0.2%	-0.6	5.2%	-1.6	37.4%
O=C(NCCS(=O)(=O)N1CCN(Cc2ccccc2)CC1)c1ccccc1	4.7	.	9.4	6.4%	5.2	?
CCCCc1ccc(NC(=O)CSc2nc3ncccc3[nH]2)cc1	-5.7	1.7%	5.3	2.59µM*	55.4	1.16µM*
CCOc1cc(C2c3c(-c4ccccc4O)n[nH]c3C(=O)N2CCc2ccccc2)ccc1O (configuration not stated)	.	-0.8%	9.0	16.4µM*	.	?
Cc1cc[n+](CC(=O)c2ccc(NC(=O)c3ccccc3)cc2)c2ccccc12	?	-5.2%	-0.9	8.2µM*	0.3	3.66µM*
C=C(C)[C@H]1CC=C(C)C(=O)C1	25.1	0.5%	15.2	-0.7%	32.0	12.9%
O=C(CN(CCc1ccccc1)C(=O)c1csnn1)NC1CCCC1	0.0	-0.9%	2.7	0.4%	0.5	-2.3%
CC(=O)Oc1c(Cl)cc(Cl)cc1/C=C/c1ccc2ccccc2n1	-65.9*	?	39.3*	?	38.7	-6.5%
COc1ccc(Cl)cc1NC(=O)c1noc(C)c1[N+](=O)[O-]	5.4	1.5%	-4.4	2.91µM*	-13.6	2.31µM*
Cc1sc(NC(=O)C2C3CCC(C3)C2C(=O)O)c(C(N)=O)c1-c1ccc(C(C)(C)C)cc1 (configuration not stated)	-1.7	-1.1%	3.6	?	2.8	11.6µM*
CC1(NC(=S)Nc2ccccc2)CCS(=O)(=O)C1 (configuration not stated)	-8.3	0.3%	-5.3	-7.2%	10.0	-21.2%
SMILES	IL1B secr inh	ClpP mod	DRD3 agonist	DT40 TDP1 CPT	D3 antag	TDP1 cell noCPT
COc1ccccc1CN1CC2(CCN(C(=O)c3cc(C(F)(F)F)cc(C(F)(F)F)c3)CC2)C1	.	.	.	3.4%	.	?
CCOC(=O)C1=C(C)Nc2nc3ccccc3n2C1c1ccccc1 (configuration not stated)	-6.8	35.5µM*	-5.6	-21.6%	-2.5	-29.4%
CCc1ccc(S(=O)(=O)c2nnn3c2nc(Nc2cc(OC)cc(OC)c2)c2cc(Cl)ccc23)cc1	.	-21.8%	0.2	?	.	2.0%
CCOc1ccc(CCNC(=O)c2cc3sc(Cl)cc3n2C)cc1OCC	15.4	1.1%	1.6	?	25.0	?
Cc1ccsc1C(=O)OCC(=O)Nc1c(C)n(C)n(-c2ccccc2)c1=O	-0.1	-1.2%	4.1	9.1%	-23.9	-20.7%
Cc1ccc(NC(=O)CN(C)C(=S)NC2CC2)cc1	16.3	.	-0.5	0.1%	-1.0	1.7%
Cc1nc(Oc2ccc(S(=O)(=O)N3CCOCC3)cc2Cl)c2c3c(sc2n1)CCCC3	-51.5*	-5.0%	-5.1	?	10.7	?
Cc1ccc2nc3c(c(Nc4cccc(O)c4)c2c1)CCC3	117.8	-1.3%	-1.5	?	-4.9	?
COc1ccc(-c2cn3cccnc3n2)cc1NC(=O)c1ccc(Br)o1	-54.0*	?	5.0	15.8µM*	-11.5	?
Cc1ccc(N(CCCCN2C(=O)c3ccccc3C2=O)C(=O)c2ccc(Cl)s2)cc1	-10.7	-3.7%	-0.7	?	-12.5	?
CCN(CC)c1nc(N)nc(NS(=O)(=O)c2ccc(Cl)cc2)n1	5.5	-0.1%	3.5	-10.5%	33.4	-16.2%
COCCNC(=O)C1CCCN(C(=O)c2ccnc(Cl)c2)CC1 (configuration not stated)	-62.3*	0.3%	3.9	-10.5%	16.2	-15.9%
COc1ccc(C(C)=NOC(=O)c2c(-c3ccccc3Cl)noc2C)cc1CN1CCOCC1	?	-0.7%	-0.9	?	10.8	7.31µM*
Cc1ccc(/C=N/NC(=O)c2ccc3c(c2)OCCO3)s1	16.4	.	-1.1	20.6µM*	0.1	20.6µM*
O=C1C2CC=CCC2C(=O)N1c1n[nH]c(CCc2ccccc2)n1 (configuration not stated)	2.9	0.2%	6.8	-1.6%	18.3	-15.8%

Bioassay records (PubChem)
